Measured values as given in the supplement of paper PMC12067093, “Discovery and optimisation of a covalent ligand for TRIM25 and its application to targeted protein ubiquitination” (Chemical Science, 2025).
About 21,000 targets were measured; listed, in parts, are those with the largest changes and a random draw of the rest.

Compound: Cc1cc(ccc1-c1ccccc1)C(=O)N1CCCN(CC1)C(=O)CCl [compound 10]
Test: probe-labelled cysteine peptide fold change vs DMSO (competition) (log2 fold change); higher = less target engagement (more negative = stronger competition)
Conditions: THP-1, incubation time: 4 h
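Note: competitive profiling in live THP-1 cells: cysteine peptides tagged with an iodoacetamide desthiobiotin (IA-DTB) probe, intensity after compound treatment relative to DMSO-treated cells.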

UniProt Q9NXH9, sequence (Q9NXH9 whole entry, looked up): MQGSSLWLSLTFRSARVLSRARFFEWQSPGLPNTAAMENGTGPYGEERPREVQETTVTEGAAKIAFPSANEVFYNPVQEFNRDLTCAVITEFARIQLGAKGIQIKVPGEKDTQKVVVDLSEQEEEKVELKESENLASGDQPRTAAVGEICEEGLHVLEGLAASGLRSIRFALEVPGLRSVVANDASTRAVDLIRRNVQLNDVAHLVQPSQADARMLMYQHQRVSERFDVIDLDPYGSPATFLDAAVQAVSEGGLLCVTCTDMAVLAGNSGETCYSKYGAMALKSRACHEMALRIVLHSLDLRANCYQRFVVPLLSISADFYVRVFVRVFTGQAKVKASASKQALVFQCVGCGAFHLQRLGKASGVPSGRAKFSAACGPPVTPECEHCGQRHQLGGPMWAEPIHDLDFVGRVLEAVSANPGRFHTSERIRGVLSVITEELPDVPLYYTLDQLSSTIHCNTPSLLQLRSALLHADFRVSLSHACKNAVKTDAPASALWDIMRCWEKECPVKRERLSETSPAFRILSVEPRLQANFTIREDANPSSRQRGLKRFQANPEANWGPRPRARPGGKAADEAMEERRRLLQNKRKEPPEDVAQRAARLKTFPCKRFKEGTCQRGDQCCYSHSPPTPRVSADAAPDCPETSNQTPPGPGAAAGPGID
UniProt Q15631, sequence (Q15631 whole entry): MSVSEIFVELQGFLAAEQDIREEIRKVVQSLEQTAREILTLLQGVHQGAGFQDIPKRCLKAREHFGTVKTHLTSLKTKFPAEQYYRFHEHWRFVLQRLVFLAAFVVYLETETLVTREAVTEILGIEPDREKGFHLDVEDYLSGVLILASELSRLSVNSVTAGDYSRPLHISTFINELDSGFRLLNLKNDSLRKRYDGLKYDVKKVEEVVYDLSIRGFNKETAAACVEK
UniProt O95071, sequence (O95071 whole entry, looked up): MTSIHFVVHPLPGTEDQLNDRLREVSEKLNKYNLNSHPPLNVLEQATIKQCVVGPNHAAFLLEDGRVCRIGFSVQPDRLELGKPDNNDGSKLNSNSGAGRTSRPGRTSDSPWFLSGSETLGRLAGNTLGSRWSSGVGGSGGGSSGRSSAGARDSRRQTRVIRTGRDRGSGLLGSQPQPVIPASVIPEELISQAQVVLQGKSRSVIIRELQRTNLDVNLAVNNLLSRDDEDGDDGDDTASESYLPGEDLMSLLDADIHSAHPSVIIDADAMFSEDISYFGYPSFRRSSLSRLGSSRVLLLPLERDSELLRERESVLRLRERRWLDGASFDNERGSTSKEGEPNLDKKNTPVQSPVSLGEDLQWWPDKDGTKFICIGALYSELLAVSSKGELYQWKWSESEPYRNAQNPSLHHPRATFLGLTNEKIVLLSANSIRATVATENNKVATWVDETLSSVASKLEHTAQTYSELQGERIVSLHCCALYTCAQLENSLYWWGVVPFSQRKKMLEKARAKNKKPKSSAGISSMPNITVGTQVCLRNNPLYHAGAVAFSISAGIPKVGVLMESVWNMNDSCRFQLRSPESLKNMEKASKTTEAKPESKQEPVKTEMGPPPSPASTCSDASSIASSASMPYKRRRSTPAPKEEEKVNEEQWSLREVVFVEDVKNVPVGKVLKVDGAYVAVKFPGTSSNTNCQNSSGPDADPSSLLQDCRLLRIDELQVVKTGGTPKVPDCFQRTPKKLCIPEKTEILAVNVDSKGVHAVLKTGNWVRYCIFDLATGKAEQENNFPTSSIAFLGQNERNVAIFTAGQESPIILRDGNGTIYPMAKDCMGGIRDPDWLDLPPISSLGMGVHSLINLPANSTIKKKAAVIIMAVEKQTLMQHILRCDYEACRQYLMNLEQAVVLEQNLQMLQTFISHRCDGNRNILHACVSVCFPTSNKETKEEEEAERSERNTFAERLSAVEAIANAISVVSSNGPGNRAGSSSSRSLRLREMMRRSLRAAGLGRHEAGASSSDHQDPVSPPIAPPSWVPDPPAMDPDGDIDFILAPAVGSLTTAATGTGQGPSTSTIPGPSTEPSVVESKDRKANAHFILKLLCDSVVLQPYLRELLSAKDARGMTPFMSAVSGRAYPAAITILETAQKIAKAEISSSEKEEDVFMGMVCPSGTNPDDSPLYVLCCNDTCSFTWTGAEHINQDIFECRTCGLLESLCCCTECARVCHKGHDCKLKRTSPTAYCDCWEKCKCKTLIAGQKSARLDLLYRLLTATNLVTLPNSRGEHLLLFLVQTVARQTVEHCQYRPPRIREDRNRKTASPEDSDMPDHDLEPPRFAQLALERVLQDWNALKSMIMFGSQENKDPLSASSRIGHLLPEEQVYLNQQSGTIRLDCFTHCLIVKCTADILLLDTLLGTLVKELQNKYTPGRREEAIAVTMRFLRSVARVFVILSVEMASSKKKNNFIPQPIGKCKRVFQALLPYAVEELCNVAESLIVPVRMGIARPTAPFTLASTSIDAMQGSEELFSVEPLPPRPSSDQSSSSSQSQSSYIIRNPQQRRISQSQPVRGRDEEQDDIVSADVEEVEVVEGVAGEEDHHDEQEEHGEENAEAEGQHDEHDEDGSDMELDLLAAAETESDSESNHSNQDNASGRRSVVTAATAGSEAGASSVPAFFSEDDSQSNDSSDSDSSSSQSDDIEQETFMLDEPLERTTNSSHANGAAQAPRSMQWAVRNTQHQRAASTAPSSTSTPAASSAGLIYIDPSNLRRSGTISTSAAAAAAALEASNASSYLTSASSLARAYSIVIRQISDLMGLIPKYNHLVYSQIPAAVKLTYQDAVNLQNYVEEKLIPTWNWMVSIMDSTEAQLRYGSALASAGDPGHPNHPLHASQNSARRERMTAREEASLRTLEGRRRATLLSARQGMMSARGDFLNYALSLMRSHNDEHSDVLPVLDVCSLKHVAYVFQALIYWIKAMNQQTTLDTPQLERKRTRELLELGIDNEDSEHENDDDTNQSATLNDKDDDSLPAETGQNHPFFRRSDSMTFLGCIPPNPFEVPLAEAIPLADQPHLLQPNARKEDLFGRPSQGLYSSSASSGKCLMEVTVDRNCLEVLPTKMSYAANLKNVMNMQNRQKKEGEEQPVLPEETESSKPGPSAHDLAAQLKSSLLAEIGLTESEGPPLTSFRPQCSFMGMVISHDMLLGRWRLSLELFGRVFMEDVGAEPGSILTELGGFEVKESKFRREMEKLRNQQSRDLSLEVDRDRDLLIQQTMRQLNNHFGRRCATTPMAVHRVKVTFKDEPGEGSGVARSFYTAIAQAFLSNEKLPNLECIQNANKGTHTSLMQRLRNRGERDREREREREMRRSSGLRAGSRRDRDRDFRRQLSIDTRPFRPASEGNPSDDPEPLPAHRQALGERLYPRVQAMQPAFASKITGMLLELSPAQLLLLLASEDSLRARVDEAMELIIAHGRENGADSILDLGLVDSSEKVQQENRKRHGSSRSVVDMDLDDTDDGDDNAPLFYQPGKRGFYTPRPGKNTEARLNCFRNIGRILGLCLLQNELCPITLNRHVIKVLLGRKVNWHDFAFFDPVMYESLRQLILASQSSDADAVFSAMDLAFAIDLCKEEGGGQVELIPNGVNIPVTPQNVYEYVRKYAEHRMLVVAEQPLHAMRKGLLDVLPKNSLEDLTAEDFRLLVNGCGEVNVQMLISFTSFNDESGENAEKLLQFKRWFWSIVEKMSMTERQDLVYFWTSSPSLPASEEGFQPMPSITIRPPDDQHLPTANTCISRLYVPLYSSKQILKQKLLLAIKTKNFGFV
UniProt O15042, sequence (O15042 whole entry, looked up): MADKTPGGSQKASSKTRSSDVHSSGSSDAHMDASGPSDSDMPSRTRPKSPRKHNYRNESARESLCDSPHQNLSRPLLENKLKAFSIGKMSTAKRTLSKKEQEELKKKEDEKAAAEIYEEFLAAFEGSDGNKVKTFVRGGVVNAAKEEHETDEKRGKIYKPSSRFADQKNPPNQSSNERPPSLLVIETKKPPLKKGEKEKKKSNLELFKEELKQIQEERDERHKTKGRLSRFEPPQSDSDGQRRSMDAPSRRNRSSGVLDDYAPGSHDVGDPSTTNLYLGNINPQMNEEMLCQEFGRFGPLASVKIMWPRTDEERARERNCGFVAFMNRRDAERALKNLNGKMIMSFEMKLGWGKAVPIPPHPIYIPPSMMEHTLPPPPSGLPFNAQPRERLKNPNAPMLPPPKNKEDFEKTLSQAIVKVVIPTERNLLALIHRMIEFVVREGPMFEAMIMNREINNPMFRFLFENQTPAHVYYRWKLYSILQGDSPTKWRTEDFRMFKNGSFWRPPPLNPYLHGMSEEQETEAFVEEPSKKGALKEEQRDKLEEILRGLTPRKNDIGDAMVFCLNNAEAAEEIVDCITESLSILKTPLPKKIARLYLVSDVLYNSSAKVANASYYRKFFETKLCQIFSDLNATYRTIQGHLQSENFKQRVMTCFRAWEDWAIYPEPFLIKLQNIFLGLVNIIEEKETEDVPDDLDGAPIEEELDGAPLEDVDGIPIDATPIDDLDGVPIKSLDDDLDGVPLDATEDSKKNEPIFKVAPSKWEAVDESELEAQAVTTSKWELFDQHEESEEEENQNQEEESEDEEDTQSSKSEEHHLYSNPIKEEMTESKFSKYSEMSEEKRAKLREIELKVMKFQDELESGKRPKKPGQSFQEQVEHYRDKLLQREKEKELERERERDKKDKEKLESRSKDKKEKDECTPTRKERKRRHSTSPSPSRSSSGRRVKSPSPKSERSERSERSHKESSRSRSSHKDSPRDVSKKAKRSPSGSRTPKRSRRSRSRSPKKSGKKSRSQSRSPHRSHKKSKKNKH
UniProt Q7Z6J8, sequence (Q7Z6J8 whole entry, looked up): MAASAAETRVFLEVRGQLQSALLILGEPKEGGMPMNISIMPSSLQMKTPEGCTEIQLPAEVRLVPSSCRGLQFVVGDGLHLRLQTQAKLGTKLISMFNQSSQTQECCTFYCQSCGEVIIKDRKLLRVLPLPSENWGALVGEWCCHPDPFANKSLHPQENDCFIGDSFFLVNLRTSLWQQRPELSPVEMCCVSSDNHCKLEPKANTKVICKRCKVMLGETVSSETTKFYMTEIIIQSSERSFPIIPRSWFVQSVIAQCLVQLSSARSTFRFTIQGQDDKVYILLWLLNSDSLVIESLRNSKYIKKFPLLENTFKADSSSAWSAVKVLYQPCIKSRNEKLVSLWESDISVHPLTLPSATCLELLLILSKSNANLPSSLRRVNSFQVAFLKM

Target	probe-labelled cysteine peptide fold change (10 µM)	probe-labelled cysteine peptide fold change (50 µM)
UBE2O_Q9C0C9_375_NCAQGEGSMAK (UniProt Q9C0C9)	-0.0634	-0.156
VCPIP1_Q96JH7_207+219_SQECLIPVHVDGDGHCLVHAVSR (UniProt Q96JH7)	-1.2	-1.48
UHRF1BP1L_A0JNW5_398_NGWANELLHEFECNVEMLK (UniProt A0JNW5)	-0.0203	-0.158
UVRAG_Q9P2Y5_186_TILLQVDQNCVR (UniProt Q9P2Y5)	-0.089	-0.0238
TRIM33_Q9UPN9_276_KKEDVSESVGASGQRPVFCPVHK (UniProt Q9UPN9)	-0.0301	-0.148
VCPIP1_Q96JH7_219_SQECLIPVHVDGDGHCLVHAVSR (UniProt Q96JH7)	-2.4	< -5
TUBG1_P23258_138_IHEDIFDIIDREADGSDSLEGFVLCHSIAGGTGSGLGSYLLER<|>TUBG2_Q9NRH3_138_IHEDIFDIIDREADGSDSLEGFVLCHSIAGGTGSGLGSYLLER (UniProt Q9NRH3+P23258)	0.194	-0.0593
USP48_Q86UV5_145_DYEPQTICEHLQYLFALLQNSNRR (UniProt Q86UV5)	0.119	0.166
TTLL12_Q14166_361_PGVLLNQFPCENLLTVK (UniProt Q14166)	-0.00778	-0.111
TTF1_Q15361_445_KTQACLASK (UniProt Q15361)	-0.039	-0.411
UBR1_Q8IWV7_1603_NSLIELPDDYSCLLNQASHFR (UniProt Q8IWV7)	-0.114	-0.631
TRAPPC11_Q7Z392_615_ADCPHPIR (UniProt Q7Z392)	0.126	0.142
USP48_Q86UV5_512+514_WLDESTPTKPIDNHACLCSHDK (UniProt Q86UV5)	-0.0825	-1.16
UBR7_Q8N806_155_RPYPDPEDEIPDEMIQCVVCEDWFHGR (UniProt Q8N806)	0.0312	0.0116
TRIM25_Q14258_506_FTYCSQVLGLHCYK (UniProt Q14258)	-1.09	-4.87
UBR7_Q8N806_46_CSYSQGSVKR (UniProt Q8N806)	-0.118	-0.607
UBR2_Q8IWV8_1717_GNPLHLCK (UniProt Q8IWV8)	-0.263	-1.31
TRMT1_Q9NXH9_621_GDQCCYSHSPPTPR (UniProt Q9NXH9)	-0.0265	-0.0659
UQCRC2_P22695_192_NALANPLYCPDYR (UniProt P22695)	0.015	0.158
USP9Y_O00507_674_DGQLWLCAPQAK (UniProt O00507)	-0.00329	-0.161
TUBA4A_P68366_4_MRECISVHVGQAGVQMGNACWELYCLEHGIQPDGQMPSDK (UniProt P68366)	-0.0787	-0.408
USP9X_Q93008_1061_AICLDHAK (UniProt Q93008)	0.267	0.565
TRIM5_Q9C035_95_VDHCAR (UniProt Q9C035)	-0.107	-0.113
USP24_Q9UPU5_995_QLCSPVDNIQIFTNDSLLTVNK (UniProt Q9UPU5)	0.165	0.107
UBA3_Q8TBC4_28_MAVDGGCGDTGDWEGR (UniProt Q8TBC4)	-0.245	-0.0349
UBN1_Q9NPG3_765_ELSCQAPLNK (UniProt Q9NPG3)	-0.169	-0.168

Target	probe-labelled cysteine peptide fold change (10 µM)	probe-labelled cysteine peptide fold change (50 µM)
USP19_O94966_656+659_LVCPVCAK (UniProt O94966)	-0.159	-1.2
TUBAL3_A6NHL2_322+323_YMACCLLYR<|>TUBA1B_P68366_315+316_YMACCLLYR<|>TUBA4A_Q9BQE3_315+316_YMACCLLYR (UniProt P68366+Q9BQE3+A6NHL2)	-0.349	-0.661
VIM_P08670_328_RQVQSLTCEVDALK (UniProt P08670)	0.00911	-0.139
UBA6_A0AVT1_721_ALQLLHCFPLDIR	0.0248	0.215
TRIM13_O60858_106_GHLGQPLNIFCLTDMQLICGICATR (UniProt O60858)	0.0739	-0.215
UGGT1_Q9NYU2_1475+1479_SLPQEWLWCETWCDDASK (UniProt Q9NYU2)	-0.291	-0.0794
TRPM4_Q8TD43_759_QSGRPGCCGGR (UniProt Q8TD43)	-0.788	-2.09
USP13_Q92995_231_ENLWLNLTDGSVLCGK (UniProt Q92995)	0.0774	0.113
TRIM56_Q9BRZ2_41_TLPCLHTYCQDCLAQLADGGR (UniProt Q9BRZ2)	0.238	0.113
TUBA3C_P0DPH7_4+20+25_MRECISIHVGQAGVQIGNACWELYCLEHGIQPDGQMPSDK<|>TUBA3D_P68363_4+20+25_MRECISIHVGQAGVQIGNACWELYCLEHGIQPDGQMPSDK<|>TUBA1B_Q6PEY2_4+20+25_MRECISIHVGQAGVQIGNACWELYCLEHGIQPDGQMPSDK<|>TUBA3E_Q9BQE3_4+20+25_MRECISIHVGQAGVQIGNACWELYCLEHGIQPDGQMPSDK (UniProt Q9BQE3+Q6PEY2+P68363+P0DPH7)	0.318	0.131
UGGT1_Q9NYU2_880_MDFILSHAVYCR (UniProt Q9NYU2)	0.117	0.39
VPS26B_Q4G0F5_334_TPSQLSDNNCRQ (UniProt Q4G0F5)	-0.205	-0.321
TRMT11_Q7Z4G4_161_KPQHVFSVLEDYGLDPNCIPENPHNIYFGR (UniProt Q7Z4G4)	-0.0115	-0.0241
VAPA_Q9P0L0_179_KLMEECK (UniProt Q9P0L0)	-0.0535	-0.275
TXNRD2_Q9NNW7_279_GCAPSR (UniProt Q9NNW7)	0.0601	1.36
UBA7_P41226_68_NLVLMGVGSLTLHDPHPTCWSDLAAQFLLSEQDLER (UniProt P41226)	0.0506	0.33
USP15_Q9Y4E8_633+634_ISTETEETEGSLHCCK (UniProt Q9Y4E8)	-0.567	-1.51
USP40_Q9NVE5_50_NQGGTCYLNSLLQTLHFTPEFR (UniProt Q9NVE5)	-0.592	-1.83
TXN2_Q99757_93_VVNSETPVVVDFHAQWCGPCK (UniProt Q99757)	-1.34	-1.7
TXNDC5_Q8NBS9_353_FYAPWCGHCK (UniProt Q8NBS9)	-0.372	-1.61
UROS_P10746_143_ESSALPLLFPCGNLKR (UniProt P10746)	-0.128	-0.405
TXNIP_Q9H3M7_170_VSCMFIPDGR (UniProt Q9H3M7)	0.0303	-1.26
UBE3D_Q7Z6J8_52_TPEGCTEIQLPAEVR (UniProt Q7Z6J8)	0.0793	0.147
VPS37A_Q8NEZ2_375_TICHCR (UniProt Q8NEZ2)	0.41	1.08
TTC17_Q96AE7_725_CPECENSLK (UniProt Q96AE7)	0.113	0.453
TSN_Q15631_225_ETAAACVEK (UniProt Q15631)	-0.291	-0.282

Target	probe-labelled cysteine peptide fold change (10 µM)	probe-labelled cysteine peptide fold change (50 µM)
TRNT1_Q96Q11_373_YQGEHCLLK (UniProt Q96Q11)	-0.39	-1.54
TRIM28_Q13263_717_VLLALFCHEPCR (UniProt Q13263)	0.00318	0.0176
UTP20_O75691_242_NMFHSCTGQAVK (UniProt O75691)	-0.122	0.227
TYSND1_Q2T9J0_17_AAEQAGCMVSASR (UniProt Q2T9J0)	0.0109	0.0758
USP34_Q70CQ2_1330_KGEGVQLPASCLPPPQK (UniProt Q70CQ2)	-0.079	-0.0424
UBR5_O95071_572_VGVLMESVWNMNDSCR (UniProt O95071)	-0.0405	0.0537
USP19_O94966_1169_EEQLPSYDLYAVINHYGGMIGGHYTACAR (UniProt O94966)	-0.00515	0.0872
TRRAP_Q9Y4A5_3535_IYPYLVMNDACLTESR (UniProt Q9Y4A5)	-0.136	-0.0829
TTC39C_Q8N584_517_AVKDELCR (UniProt Q8N584)	-0.00819	-0.291
USP8_P40818_809_NCYQDDINR (UniProt P40818)	-0.199	-1.27
USP40_Q9NVE5_1054_RIEICLEPLQK (UniProt Q9NVE5)	0.0209	-0.0411
TRIM33_Q9UPN9_582_GNMNCGAFQAHQMR (UniProt Q9UPN9)	-0.217	-0.598
USP16_Q9Y5T5_24_TVPIDDSSETLEPVCR (UniProt Q9Y5T5)	-0.224	-0.204
VRK3_Q8IV63_418_FVDKPGPFVGPCGHWIRPSETLQK (UniProt Q8IV63)	-0.347	-1.2
VARS2_Q5ST30_549_QLWWGHQIPAYLVVEDHAQGEEDCWVVGR (UniProt Q5ST30)	0.149	0.141
TRMT10C_Q7L0Y3_78_SSVQEECVSTISSSKDEDPLAATR (UniProt Q7L0Y3)	-0.141	-0.518
TXNRD2_Q9NNW7_523_SGLDPTVTGCUG (UniProt Q9NNW7)	-1.15	-2.15
UCHL3_P15374_95_QTISNACGTIGLIHAIANNK (UniProt P15374)	-0.157	-1.45
TRAPPC9_Q96Q05_317_NCLSPEDIIDK (UniProt Q96Q05)	0.12	0.213
TRAPPC13_A5PLN9_327_LSLEAIPDTVNLEEPFHITCK (UniProt A5PLN9)	0.0844	0.00702
VAV3_Q9UKW4_187_CPENDIR (UniProt Q9UKW4)	-0.136	-0.136
UNC45A_Q9H3U1_503_ALVGLCK (UniProt Q9H3U1)	0.0377	-0.217
U2SURP_O15042_918_EKDECTPTRK (UniProt O15042)	-0.0489	0.231
TXN_P10599_32_LVVVDFSATWCGPCK (UniProt P10599)	-0.415	-0.638
TPP1_O14773_365_GLTLLFASGDSGAGCWSVSGR (UniProt O14773)	-0.146	0.0356
